High-throughput results from PubChem BioAssay.
Only some compounds are listed: those with a hit (about 12% of all), similar ones and a draw of the others.
PLK1 PBD inh: qHTS for Inhibitors of PLK1-PDB (polo-like kinase 1 - polo-box domain): Primary Screen; Potency, µM, without a hit: max response, negative = inhibition, actives largely listed as inhibitors; Serine/threonine-protein kinase PLK1 (Homo sapiens), P53350; 2.8% of 360,000 active; Plk1 PBD binding of FITC phosphopeptide, fluorescence polarization; note: potency is the fitted concentration of half-maximal effect; series mostly up to about 57 µM; % is set by controls: 0 for no effect and ±100 for the full control effect; nearly all actives have a fitted effect of over 65% in size
HP1b chromo inh: HTS for Inhibitors of HP1-beta Chromodomain Interactions with Methylated Histone Tails | Potency, µM (top dose mostly 114 µM), inactives show top-dose activity change, negative = inhibition, actives largely listed as inhibitors | Chromobox protein homolog 1 (Homo sapiens), P83916 | 0.56% of 390,000 active | AlphaScreen HP1-beta / biotin-H3K9me3 peptide binding; note: potency is the fitted concentration of half-maximal effect; nearly all actives have a fitted effect of over 70% in size
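HP1-beta protein (50 nM final) preincubated 30 min at room temperature with biotinylated H3(1-18)K9me3 peptide (50 nM) in PBS pH 7.4, 0.01% Tween-20, then compound added for 30 min. AlphaScreen streptavidin donor/nickel chelate acceptor beads (10 ug/mL final), 30 min dark, luminescence read.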
G9a block: qHTS Assay for Inhibitors of Histone Lysine Methyltransferase G9a | G9a H3K9 monomethylation, AlphaScreen, 2 h | 8.8% of 350,000 active | Potency, µM (highest dose often 102 µM), inactives show at the top dose activity, negative = inhibition, hits mostly inhibitors | AID 504332, 2011; note: potency is the fitted concentration of half-maximal effect; % is set by controls: 0 for no effect and ±100 for the full control effect; nearly all actives have a fitted effect of over 75% in size
Target sequence (Q96KQ7 913-1193 limits assumed): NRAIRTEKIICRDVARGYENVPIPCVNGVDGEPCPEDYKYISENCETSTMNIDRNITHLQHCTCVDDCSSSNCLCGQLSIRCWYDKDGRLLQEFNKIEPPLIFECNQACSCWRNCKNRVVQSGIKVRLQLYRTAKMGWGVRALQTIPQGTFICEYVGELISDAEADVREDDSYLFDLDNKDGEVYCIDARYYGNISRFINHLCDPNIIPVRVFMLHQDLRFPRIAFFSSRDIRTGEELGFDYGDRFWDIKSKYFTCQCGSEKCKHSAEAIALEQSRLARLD
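Quantitative HTS format: methyltransferase activity on a biotin-tagged H3K9 peptide is measured by AlphaScreen, using a rabbit anti-monomethyl-H3K9 antibody with streptavidin donor and anti-IgG acceptor beads. Final levels are 20 nM enzyme, 500 nM peptide, 20 uM SAM; 2 h RT.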
PI5P4K alpha inh: qHTS for Inhibitors of phosphatidylinositol 5-phosphate 4-kinase (PI5P4K). Phosphatidylinositol 5-phosphate 4-kinase type-2 alpha (Homo sapiens), P48426. PI5P4Kalpha enzyme, ADP-Glo luminescence, 60 min; hits give low values. max response, %. 1.2% of 330,000 active; active = max response of -50% or lower; inconclusive = between -30% and -50%; inactive = -30% or higher; note: value at the top dose of about 77 µM; % is set by controls: 0 for no effect and ±100 for the full control effect
Target sequence (P48426 whole entry, looked up): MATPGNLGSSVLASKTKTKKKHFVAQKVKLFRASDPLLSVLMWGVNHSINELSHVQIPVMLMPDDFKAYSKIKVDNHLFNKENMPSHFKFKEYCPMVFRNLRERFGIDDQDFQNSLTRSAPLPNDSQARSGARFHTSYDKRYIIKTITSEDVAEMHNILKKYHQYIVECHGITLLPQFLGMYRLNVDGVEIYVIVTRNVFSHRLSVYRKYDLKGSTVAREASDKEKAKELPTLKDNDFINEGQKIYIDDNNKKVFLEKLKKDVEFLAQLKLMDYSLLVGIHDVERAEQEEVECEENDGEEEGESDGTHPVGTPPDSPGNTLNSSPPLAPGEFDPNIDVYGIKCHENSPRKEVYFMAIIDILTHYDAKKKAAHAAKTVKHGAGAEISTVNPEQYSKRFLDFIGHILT
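ADP-Glo luminescence end-point read after a 60 min room-temperature kinase reaction of PI5P4Kalpha plus substrate, initiated with ATP at 5 microM final. Buffer: 0.038 M HEPES pH 7.4, EGTA, 0.1% CHAPS, 5% DMSO.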
BAZ2B inh: qHTS Assay for Inhibitors of BAZ2B; 4.4% of 360,000 active; Potency, µM (titrated, usually from 114 µM), for the others: at the top dose activity change, negative = inhibition, hits mostly inhibitors; Bromodomain adjacent to zinc finger domain protein 2B (Homo sapiens), Q9UIF8; AID 504333, 2011; AlphaScreen BAZ2B-H3K14Ac peptide displacement; note: potency is the fitted concentration of half-maximal effect; % is set by controls: 0 for no effect and ±100 for the full control effect; nearly all actives have a fitted effect of over 60% in size
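Complex of BAZ2B and biotin-H3K14Ac (50 nM apiece) forms over 30 min at RT, then faces library compounds up to 110 uM for another 30 min; AlphaScreen beads added, 20 min dark incubation, luminescence read.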
JMJD2A Tudor: qHTS Assay for Inhibitors of JMJD2A-Tudor Domain; Lysine-specific demethylase 4A (Homo sapiens), O75164; 4.4% of 390,000 active; Potency, µM (titrated, usually from 114 µM), for inactives: at the top dose activity change, negative = inhibition, usual class: inhibitors; AlphaScreen JMJD2A-Tudor / H3K4me3 peptide binding; note: potency is the fitted concentration of half-maximal effect; % is set by controls: 0 for no effect and ±100 for the full control effect; nearly all actives have a fitted effect of over 50% in size
Numbers without * were called inactive; [ ] = remark or other dose. Unless noted, calls come from the whole dose curve; as a rule, active = well fitted curve in the direction sought with a large enough effect; inconclusive = small, poorly fitted or top-dose-only effect, or another doubt; inactive = no such curve, though single readings can be large; an effect the other way counts as inactive or inconclusive.

Results for Cc1ccc(/C=N/Nc2cc(C)nc(NCc3ccccc3)n2)cc1 ?
PLK1 PBD inh: -16.3%; HP1b chromo inh: -13.0%; G9a block: 31.6µM*; PI5P4K alpha inh: -3.7; BAZ2B inh: inconclusive; JMJD2A Tudor: inconclusive

What do the screens show for `Cc1cccc(C(=O)NNC(=O)c2ccccc2[N+](=O)[O-])c1`?
PLK1 PBD inh: -11.6%; HP1b chromo inh: 15.7%; G9a block: 0.2%; PI5P4K alpha inh: 5.9; BAZ2B inh: 6.2%; JMJD2A Tudor: -5.5%

How did O=C(O)c1ccc(OS(=O)(=O)c2ccc(Cl)s2)cc1 do in these assays?
PLK1 PBD inh: -6.5%; HP1b chromo inh: 50.5%; G9a block: 5.3%[0.501 µM]; PI5P4K alpha inh: -0.9; BAZ2B inh: -8.4%; JMJD2A Tudor: -8.3%

What do the screens show for `O=C(Nc1ccc(F)cc1)N1CCN(c2ncccn2)CC1`?
PLK1 PBD inh: -17.1%; HP1b chromo inh: 25.8%; G9a block: 4.4%; PI5P4K alpha inh: -0.5; BAZ2B inh: 9.2%; JMJD2A Tudor: -4.1%

Results for O=C1/C(=C/c2ccc(F)cc2)SC(=S)N1N1CCOCC1 ?
PLK1 PBD inh: -8.4%; HP1b chromo inh: -20.8%; G9a block: 34.9%[12.7 µM]; PI5P4K alpha inh: 0.9; BAZ2B inh: -28.5%; JMJD2A Tudor: -23.0%

What do the screens show for `Cc1nc(Nc2ccccc2)sc1-c1ccccc1`?
PLK1 PBD inh: -3.4%; HP1b chromo inh: 0.9%; G9a block: inconclusive; PI5P4K alpha inh: 9.2; BAZ2B inh: inconclusive; JMJD2A Tudor: -29.4%

What do the screens show for `CCOc1ccccc1NC(=O)CSc1nc2ccccc2c(=O)n1CC1CCCO1` (stereo unspecified)?
PLK1 PBD inh: inconclusive; HP1b chromo inh: -0.9%; G9a block: 4.47µM*; PI5P4K alpha inh: -3.2; BAZ2B inh: 1.3%; JMJD2A Tudor: -8.1%[57.1 µM]

Results for COc1cccc(Nc2nc3ccc(C)cc3nc2-n2nc(C)cc2C)c1 ?
HP1b chromo inh: 313.6%; G9a block: 392.3%[59 µM]; BAZ2B inh: 355.4%; JMJD2A Tudor: 194.9%

Results for CCOC(=O)c1nn(-c2ccc(OC)cc2)c(=O)c2c(NC(=O)Cc3ccccc3)scc12 ?
JMJD2A Tudor: -12.3%

How did [O-]/C(=C(\C(=S)Nc1ccc(SC(F)F)cc1)[n+]1ccccc1)c1ccc(Cl)cc1Cl do in these assays?
PLK1 PBD inh: -3.8%; HP1b chromo inh: -5.5%; G9a block: 35.5µM*; PI5P4K alpha inh: 0.9; BAZ2B inh: inconclusive; JMJD2A Tudor: inconclusive

What do the screens show for `Cc1cc2oc(C(=O)Nc3cccc(-c4nc5ccccc5o4)c3)c(C)c2cc1Cl`?
HP1b chromo inh: 40.7%; G9a block: -1.3%[59 µM]; BAZ2B inh: -27.0%; JMJD2A Tudor: -4.3%

Results for Cc1ccc(CNCc2ccc3c(c2)OCO3)cc1 ?
PLK1 PBD inh: -2.6%; HP1b chromo inh: inconclusive; G9a block: 12.6µM*; PI5P4K alpha inh: 13.0; BAZ2B inh: inconclusive; JMJD2A Tudor: 1.41µM*

Results for O=c1c2cc(N3CCOCC3)ccc2[nH]c(=S)n1Cc1ccccc1Cl ?
PLK1 PBD inh: 3.2%; HP1b chromo inh: 64.4%; G9a block: 41.7%[59 µM]; PI5P4K alpha inh: -0.4; BAZ2B inh: -10.7%; JMJD2A Tudor: -1.4%

Results for CCc1c(C)sc2c1CCN(C(=O)Nc1cc(Cl)c(OC)cc1OC)C2c1ccccc1 (stereo unspecified) ?
HP1b chromo inh: inconclusive; G9a block: -32.7%[59 µM]; BAZ2B inh: inconclusive; JMJD2A Tudor: inconclusive

What do the screens show for `O=C(O)c1ccccc1C(=O)NNc1ccc(F)cc1F`?
PLK1 PBD inh: -14.3%; HP1b chromo inh: 22.5%; G9a block: 50.1µM*; PI5P4K alpha inh: -5.7; BAZ2B inh: -12.3%; JMJD2A Tudor: -24.1%

Results for O=C(c1ccccc1)N1CCCC(C(=O)N2CCCCCC2)C1 (stereo unspecified) ?
PLK1 PBD inh: -3.1%; HP1b chromo inh: 78.8%; G9a block: 5.1%[2.33 µM]; PI5P4K alpha inh: 0.2; BAZ2B inh: -8.7%; JMJD2A Tudor: -4.6%

Results for COc1ccccc1CNc1ccc(Br)cn1 ?
PLK1 PBD inh: -5.5%; HP1b chromo inh: 49.6%; G9a block: 45.5%; PI5P4K alpha inh: 10.7; BAZ2B inh: 7.7%; JMJD2A Tudor: 18.9%

How did COc1cc(C2/C(=C(\O)c3ccc4c(c3)OCCO4)C(=O)C(=O)N2Cc2ccco2)cc(OC)c1OC (stereo unspecified) do in these assays?
PLK1 PBD inh: -3.9%; HP1b chromo inh: 12.2%; G9a block: 50.1µM*; PI5P4K alpha inh: 0.0; BAZ2B inh: -36.2%; JMJD2A Tudor: -15.8%

Results for C#CCOC(=O)CCCN1C(=O)c2cccc3cccc(c23)C1=O ?
PLK1 PBD inh: 3.4%; PI5P4K alpha inh: -4.6

How did CN(C)c1cc2c(c(N(C)C)c1)C(=O)c1ccccc1C2=O do in these assays?
PLK1 PBD inh: -7.4%; HP1b chromo inh: inconclusive; G9a block: 10µM*; PI5P4K alpha inh: 1.7; BAZ2B inh: 8.91µM*; JMJD2A Tudor: inconclusive

Results for Cc1ccc(C(=O)O)cc1NC(=O)CCc1ccccc1 ?
PLK1 PBD inh: 16.8µM*; HP1b chromo inh: -5.9%; G9a block: 4.9%; PI5P4K alpha inh: -29.0; BAZ2B inh: -28.1%; JMJD2A Tudor: inconclusive

How did CC(=O)Nc1ccc(N=NC2C(=O)N(C(N)=S)N=C2C)cc1 (stereo unspecified) do in these assays?
PLK1 PBD inh: inconclusive; HP1b chromo inh: 17.5%; G9a block: 79.4µM*; PI5P4K alpha inh: inconclusive; BAZ2B inh: -16.5%; JMJD2A Tudor: -21.6%

How did COc1ccc(C2C(C(N)=O)=C(C)Nc3nc(SCc4ccccc4Cl)nn32)cc1OC (stereo unspecified) do in these assays?
HP1b chromo inh: 16.8%; G9a block: 12.1%[59 µM]; BAZ2B inh: 5.7%; JMJD2A Tudor: -16.0%

How did O=C1CCCC2CCCCN12 (stereo unspecified) do in these assays?
G9a block: 19.9%[186 µM]

How did CCCOc1ccc(C(=O)CCNC(Cc2c[nH]c3ccccc23)C(=O)O)cc1 (stereo unspecified) do in these assays?
PLK1 PBD inh: 5.32µM*; HP1b chromo inh: 44.5%; G9a block: 7.94µM*; PI5P4K alpha inh: -5.9; BAZ2B inh: -20.0%; JMJD2A Tudor: -7.7%

What do the screens show for `NC1(CO)COC(c2ccccc2)OC1` (stereo unspecified)?
PLK1 PBD inh: 11.5%; PI5P4K alpha inh: -20.5
